The values below come from PubChem BioAssay (Tox21).

Test [1] is described as follows: qHTS RealTime-Glo MT Cell Viability Assay in HEK293 cells - 0 hour (AID 1224880). Note: top concentration of the series differs between compounds; nearly all actives have a fitted effect of over 45% in size. Summed up:
(§1)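 Luminescence readout at each listed time point; HEK293, 600 cells/well, RealTime-Glo MT reagent added with cells; compounds pinned (23 nL in DMSO) after 5 h at 37 C; continuous culture at 37 C.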

The nature of test [2]: A CellTox Green Cytotoxicity Assay to monitor cytotoxicity in HEK293 cells - 32 hour (AID 1224881). Note: nearly all actives have a fitted effect of over 40% in size. Note: potency is the fitted concentration of half-maximal effect. An outline of the steps:
(§2)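 Read-out: fluorescence of a cell-impermeant cyanine dye staining DNA of dead cells, proportional to cytotoxicity. HEK293, 600 cells/well with reagent, compound (23 nL DMSO) added after 5 h; reads at 0, 8, 16, 24, 32, 40 h.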

The nature of test [3]: A CellTox Green Cytotoxicity Assay to monitor cytotoxicity in HepG2 cells - 0 hour (AID 1224882). Note: nearly all actives have a fitted effect of over 35% in size. Note: potency is the fitted concentration of half-maximal effect. Summed up:
(§3)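 HepG2, 600 cells/well premixed w/ CellTox Green; 5 h settle, 37 C/5% CO2; pintool cpd add (DMSO); 37 C, 40 h; fluorescence read at 0, 8, 16, 24, 32, 40 h.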

A short description of test [4]: A CellTox Green Cytotoxicity Assay to monitor cytotoxicity in HepG2 cells - 32 hour (AID 1224883). Note: nearly all actives have a fitted effect of over 50% in size. Summed up:
as §3

Test [5] is described as follows: qHTS RealTime-Glo MT Cell Viability Assay in HepG2 cells - 16 hour (AID 1224885). Note: nearly all actives have a fitted effect of over 50% in size. Summed up: (§4)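 Viability was tracked continuously by NanoLuc luminescence from prosubstrate reduced by living HepG2 cells, at successive time points over 40 h of compound exposure. Cells with reagent were preincubated 5 h at 37 °C before compound addition.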
A general note: Quantitative high-throughput screening tests each substance at several concentrations.

Test [6] can be described thus: qHTS RealTime-Glo MT Cell Viability Assay in HEK293 cells - 24 hour (AID 1224886). Note: top concentration of the series differs between compounds; nearly all actives have a fitted effect of over 50% in size. Summed up: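 Viability tracked continuously by luminescence as live cells reduce a prosubstrate for NanoLuc; HEK293 cells preincubated 5 h, compound-treated at 37 C, and read at 0, 8, 16, 24, 32 and 40 h.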
Test [7] can be described thus: A CellTox Green Cytotoxicity Assay to monitor cytotoxicity in HEK293 cells - 16 hour (AID 1224888). Note: nearly all actives have a fitted effect of over 35% in size. Summed up: as §2
Test [8] can be described thus: qHTS RealTime-Glo MT Cell Viability Assay in HepG2 cells - 0 hour (AID 1224889). Note: nearly all actives have a fitted effect of over 50% in size. An outline of the steps: as §4
Test [9] can be described thus: A CellTox Green Cytotoxicity Assay to monitor cytotoxicity in HepG2 cells - 8 hour (AID 1224890). Note: nearly all actives have a fitted effect of over 45% in size. Note: potency is the fitted concentration of half-maximal effect. An outline of the steps:
as §3

Test [10] is described as follows: qHTS assay to identify small molecule antagonists of the estrogen receptor alpha (ER-alpha) signaling pathway using the BG1 cell line in the presence of 0.1 nM 17-beta-estradiol - cell viability counter screen (AID 1259241). Note: nearly all actives have a fitted effect of over 40% in size. An outline of the steps: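 VM7Luc4E2 cells (endogenous full-length ER-alpha, 4xERE-luciferase), cultured 5 days in charcoal-stripped serum, exposed to compounds with 0.1 nM 17beta-estradiol (final) for 22 hr at 37C. Viability read in same wells as live-cell protease fluorescence after 30 min.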

A short description of test [11]: qHTS assay to identify small molecule antagonists of the androgen receptor (AR) signaling pathway using the MDA cell line in the presence of 0.5 nM R1881 - cell viability counter screen (AID 1259242). Note: nearly all actives have a fitted effect of over 45% in size. Summed up: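 Live-cell protease fluorescence, CellTiter-Fluor, 30 min at 37C. Cells: MDA-kb2, 3,000/well, preincubated 5 hr. Compounds plus 0.5 nM R1881 final, 16 hr, 37C, 0% CO2.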

Test [12] deals with Estrogen receptor (Homo sapiens) (UniProt P03372). In words: qHTS assay to identify small molecule antagonists of the estrogen receptor alpha (ER-alpha) signaling pathway using the BG1 cell line in the presence of 0.1 nM 17-beta-estradiol (AID 1259244). Note: nearly all actives have a fitted effect of over 50% in size. Summed up:
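Luminescence after ONE-Glo (30 min, room temperature) measured ERE-luciferase activity in VM7Luc4E2 cells treated 22 h with compound and 0.1 nM final 17beta-estradiol as stimulator.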

Test [13] in a line: qHTS assay to identify small molecule HDAC inhibitors (AID 1259364).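 Note: wild-type HCT-116 cells with endogenous class I/II HDAC activity; top concentration of the series differs between compounds; nearly all actives have a fitted effect of over 45% in size.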 Summed up: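 HCT-116 (wild type), 1,500 cells/well, overnight; compound 2 hr 37C 5% CO2; HDAC-Glo I/II reagent 30 min RT; luminescence readout.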
Test [14] can be described thus: qHTS assay to identify small molecule HDAC inhibitors - cell viability counter screen (AID 1259365). An outline of the steps: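 Wild-type HCT-116 cells, 1,500/well, cultured overnight, then compound-treated 2 h at 37 C. Viability measured as ATP luminescence with CellTiter-Glo after 30 min at room temperature.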
Test [15] in a line: qHTS assay to identify small molecule agonists of the sonic hedgehog signaling (Shh) pathway - cell viability counter screen (AID 1259366). Note: nearly all actives have a fitted effect of over 50% in size. An outline of the steps:
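NIH/3T3-derived Gli1-Luc reporter cells, 2,000 per well, received compound after 4 h and were treated about 23 h at 37C. Viability measured in the same wells by CellTiter-Fluor fluorescence after 1 h.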

Test [16] is described as follows: qHTS assay to identify small molecule antagonists of the sonic hedgehog signaling (Shh) pathway - cell viability counter screen (AID 1259367). Note: nearly all actives have a fitted effect of over 55% in size. An outline of the steps:
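Conditioned medium drove Shh signaling in 3T3 Gli1-Luc cells exposed to compounds at 37C and 5% CO2. Viability was determined from CellTiter-Fluor fluorescence, with reagent incubated 1 hr after 23 hr of treatment.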

A short description of test [17]: A CellTox Green Cytotoxicity Assay to monitor cytotoxicity in HEK293 cells - 8 hour (AID 1224884). Note: nearly all actives have a fitted effect of over 35% in size. Summed up:
as §2

Test [18] is described as follows: qHTS RealTime-Glo MT Cell Viability Assay in HEK293 cells - 8 hour (AID 1224887). An outline of the steps: as §1
A short description of test [19]: qHTS assay to identify small molecule phospholipidosis (PLD) inducers (AID 1259344; active = well fitted curve in the direction sought with a large enough effect; an effect the other way counts as inactive or inconclusive). An outline of the steps: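 After 4 h attachment on collagen I, HepG2 cells were dosed with compound alongside LipidTOX Red, kept 24 h at 37 C, fixed, and imaged for lamellar phospholipid pits.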
For test [20], the target named is Androgen receptor (Homo sapiens) (UniProt P10275). In words: qHTS assay to identify small molecule antagonists of the androgen receptor (AR) signaling pathway using the MDA cell line in the presence of 0.5 nM R1881 (AID 1259243). Note: nearly all actives have a fitted effect of over 50% in size. An outline of the steps: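 MDA-kb2, MMTV-luc (AR/GR elements); 3,000 cells/well; cpd + 0.5 nM R1881 final; 16 hr 37C, 0% CO2; ONE-Glo 30 min RT; luminescence.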
Androgen receptor (Homo sapiens), sequence (P10275 whole entry, looked up): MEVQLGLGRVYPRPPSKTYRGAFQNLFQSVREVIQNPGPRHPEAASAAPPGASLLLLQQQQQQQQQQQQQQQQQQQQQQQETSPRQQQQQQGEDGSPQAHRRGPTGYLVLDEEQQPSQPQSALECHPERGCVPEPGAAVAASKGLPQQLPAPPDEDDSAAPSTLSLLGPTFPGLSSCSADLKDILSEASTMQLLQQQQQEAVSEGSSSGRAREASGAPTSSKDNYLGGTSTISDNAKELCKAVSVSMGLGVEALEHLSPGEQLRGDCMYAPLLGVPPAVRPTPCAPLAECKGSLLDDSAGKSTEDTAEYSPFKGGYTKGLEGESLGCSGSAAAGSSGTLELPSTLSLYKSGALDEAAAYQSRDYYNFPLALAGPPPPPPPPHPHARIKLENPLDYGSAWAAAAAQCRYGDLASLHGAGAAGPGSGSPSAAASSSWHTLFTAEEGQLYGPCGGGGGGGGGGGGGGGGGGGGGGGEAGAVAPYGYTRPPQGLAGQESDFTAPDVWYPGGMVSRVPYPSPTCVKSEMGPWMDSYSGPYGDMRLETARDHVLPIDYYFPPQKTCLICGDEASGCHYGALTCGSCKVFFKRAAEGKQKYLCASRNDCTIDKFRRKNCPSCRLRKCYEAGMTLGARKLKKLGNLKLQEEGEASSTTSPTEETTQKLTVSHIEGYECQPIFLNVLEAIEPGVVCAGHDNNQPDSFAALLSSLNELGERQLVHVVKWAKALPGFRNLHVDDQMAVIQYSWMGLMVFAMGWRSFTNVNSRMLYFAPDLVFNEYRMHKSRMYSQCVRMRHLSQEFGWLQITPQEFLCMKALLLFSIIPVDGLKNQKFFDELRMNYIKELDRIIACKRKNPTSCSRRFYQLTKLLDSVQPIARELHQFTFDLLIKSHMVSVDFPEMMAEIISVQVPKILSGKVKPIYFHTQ

Where “and” joins values, the source holds several entries; their conditions need not be identical. Equal values may be shown once. Results filed as inconclusive are left out. The source holds several records for some structures; these can differ, active in one and inactive in another. Calls of active or inactive are those of the source. Unless noted, calls come from the whole dose curve; as a rule, active = well fitted curve in the direction sought with a large enough effect in the repeat runs; inconclusive = weak or mixed curves; inactive = no such curve, though single readings can be large; an effect the other way counts as inactive or inconclusive.

Estrogen receptor (Homo sapiens), sequence (P03372 whole entry, looked up): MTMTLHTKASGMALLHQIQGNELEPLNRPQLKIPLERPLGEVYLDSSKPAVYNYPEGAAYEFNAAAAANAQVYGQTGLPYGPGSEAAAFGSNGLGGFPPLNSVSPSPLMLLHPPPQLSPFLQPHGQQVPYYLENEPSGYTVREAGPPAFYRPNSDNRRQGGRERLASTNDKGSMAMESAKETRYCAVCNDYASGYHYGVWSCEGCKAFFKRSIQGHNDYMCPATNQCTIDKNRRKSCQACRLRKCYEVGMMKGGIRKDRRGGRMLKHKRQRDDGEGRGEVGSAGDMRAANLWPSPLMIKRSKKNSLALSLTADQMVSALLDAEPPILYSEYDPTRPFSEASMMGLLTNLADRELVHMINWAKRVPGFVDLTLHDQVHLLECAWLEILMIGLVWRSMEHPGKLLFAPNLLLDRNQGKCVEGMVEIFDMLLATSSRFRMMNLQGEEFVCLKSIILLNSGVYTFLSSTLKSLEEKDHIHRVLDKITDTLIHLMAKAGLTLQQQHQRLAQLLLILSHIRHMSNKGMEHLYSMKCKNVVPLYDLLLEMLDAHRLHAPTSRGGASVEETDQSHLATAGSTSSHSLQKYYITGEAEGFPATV

Take `CN1CCCC1`: the Potency result in [1], in [2], in [3], in test [4], in test [5] and in [6] was “inactive” in each case. Moreover, the Potency entry in [7], in test [8], in [9], in test [11], in [13] and in [15] was “inactive” throughout. Further, in [16], the Potency entry is “inactive”. The outcome in test [10], in test [12] and in [14] was inactive.
Take `CCCCCCCCCCCC`: the Potency entry in test [1], in test [2], in test [3], in test [4], in test [17] and in test [5] was “inactive” each time. Besides, the Potency result in [18], in [7], in [8], in test [9], in test [11] and in test [13] was “inactive” each time. The Potency entry in test [15] and in test [16] was “inactive” throughout. In addition, the result in [10] and in test [14] was inactive.
Take `O=C(CCCN1CCN(c2ccccn2)CC1)c1ccc(F)cc1`: the Potency entry in test [1], in test [2], in [3], in [4], in test [17] and in [5] was “inactive” each time. Moreover, the Potency result in test [7], in [8], in test [9], in test [11], in [19] and in [15] was “inactive” each time. The Potency result in [16] is “inactive”. Besides, the outcome in test [10] and in test [14] was inactive.
For the compound `CCC(=O)OC(C)c1ccccc1` (stereo not given), the Potency result in [1], in test [2], in [3], in test [4], in test [17] and in test [5] was “inactive” throughout. The Potency result in test [18], in [9], in test [11], in test [13], in test [15] and in [16] was “inactive” in each case. For the same compound, the result in test [10], in [12] and in [14] was inactive.
With `CC(C(=O)O)c1ccc(CC2CCCC2=O)cc1` (stereo not given), the Potency entry in test [1], in test [2], in test [3], in [17], in [5] and in test [6] was “inactive” each time. In addition, the Potency entry in test [18], in test [7], in test [8], in test [9], in test [11] and in test [19] was “inactive” throughout. In addition, the Potency result in test [13], in test [15] and in test [16] was “inactive” throughout. Also, the result in test [10], in test [12] and in test [14] was inactive.
In the case of `Nc1c2c(nc3ccccc13)CCCC2O` (stereo not given), the Potency result in test [1], in test [2], in [3], in test [4], in test [17] and in test [5] was “inactive” each time. For the same compound, the Potency result in test [18], in test [7], in test [9], in test [11], in test [19] and in test [13] was “inactive” throughout. Besides, the Potency entry in test [15] and in test [16] was “inactive” each time. For the same compound, the result in test [10], in test [12] and in test [14] was inactive.
Turning to `COC(=O)c1c(Cl)c(Cl)c(C(=O)OC)c(Cl)c1Cl`, the Potency result in test [1], in test [4], in test [17], in [5], in test [8] and in [11] was “inactive” throughout. Moreover, the Potency result in test [19], in test [13], in test [15] and in [16] was “inactive” in each case. Further, the Potency entry is “inactive and 43.6 µM (active)” in test [2]; “inactive and 138 nM (active)” in test [3]; “inactive and 110 nM (active)” in [9]. Also, the result in test [10], in test [12] and in test [14] was inactive.
With `CC(=O)N(CC(O)CO)c1c(I)c(C(=O)NCCO)c(I)c(C(=O)NCC(O)CO)c1I` (stereo not given), the Potency result in test [1], in [2], in test [3], in [4], in [17] and in [5] was “inactive” in each case. Further, the Potency entry in [18], in [8], in test [9], in [11], in test [19] and in test [13] was “inactive” throughout. In addition, the Potency result in test [15] and in test [16] was “inactive” in each case. The result in test [10] and in [14] was inactive.
For `NS(=O)(=O)c1cc(C(=O)NN2C[C@H]3[C@H]4CCC(C4)[C@H]3C2)ccc1Cl`, the Potency result in [1], in [2], in [3], in [4], in [17] and in test [5] was “inactive” throughout. Also, the Potency entry in test [7], in test [8], in test [9], in test [11], in test [20] and in test [13] was “inactive” throughout. Besides, the Potency result in [16] is “inactive”. The result in test [10], in test [12] and in test [14] was inactive.
